Measured values: ChEMBL document CHEMBL1157539, “Thousands of chemical starting points for antimalarial lead identification” (Nature, 2010)

Experiments:
Format in all cases: functional
Plasmodium falciparum [1] = experiment: GSK_TCMDC: Inhibition of Plasmodium falciparum 3D7 in whole red blood cells, using parasite LDH activity as an index of growth. Test compounds present at 2uM
Plasmodium falciparum [2] = experiment: GSK_TCMDC: Inhibition of Plasmodium falciparum Dd2 in whole red blood cells, using parasite LDH activity as an index of growth. Test compounds present at 2uM
HepG2 = experiment: GSK_TCMDC: Percent inhibition of human HepG2 cell line. Test compounds present at 10uM.

SMILES	Inhibition (Plasmodium falciparum [1]) [%]	Inhibition (Plasmodium falciparum [2]) [%]	Inhibition (HepG2) [%]
CCN1CCN(CCCNc2ccnc3cc(Cl)ccc23)CC1.Cl	100	77	7
CC(C)COc1ccc(Cl)cc1Cc1ccc(-c2nc3cc(N4CCN(C)CC4)ccc3[nH]2)o1.Cl	100	41	6
C(=N\Nc1nccc2sc(-c3cccnc3)cc12)/c1cccnc1	98	54	5
O=C(Nc1cccc(Cl)c1Cl)Nc1ccnc2ccccc12	100	47	31
COc1cc(OC)c(OC)cc1C=NN=c1cc(C)[nH]c2ccccc12	100	95	5
Cc1ccccc1CNc1noc(-c2c(F)cccc2Cl)n1	97	90	14
CCCc1cc(N2CCC(N(CC)CC)C2)nc(Nc2ccc(OC)cc2)n1 (stereo not drawn)	90	4	9
COc1ccc(CNCc2cccc(-c3ccc(-c4nc5cc(C(F)(F)F)ccc5[nH]4)cc3)c2)cc1.O=C(O)C(F)(F)F	100	95	23
N#Cc1ccc(CN2CCCN(Cc3cccc(NC(=O)c4ccc(Cl)c(Cl)c4)c3)CC2)cc1.O=C(O)C(F)(F)F	95	10	19
CCC(C)OC(=O)C1=C(C)NC2=C(C(=O)CC(c3ccc(OC)c(OC)c3)C2)C1c1cccc(O)c1 (stereo not drawn)	100	98	0
COc1cccc(CNC(=O)[C@@H]2CN(C(=O)c3ccccc3)CCN2)c1.O=C(O)C(F)(F)F	92	0	4
